# Assay results reported in the supplement of paper PMC13380429.
# Test system: Vero E6 infected with SARS-CoV-2
# Assay: SARS-CoV-2 infection rate relative to infected DMSO; higher = more infection, active = 60 or less
# Details: 24 h
row,SMILES,SARS-CoV-2 infection rate
1,COc1ccc2[nH]c(SCc3ncc(C)c(OC)c3C)nc2c1 [omeprazole-sulfide] (10 µM),104% (inactive)
2,CNC[C@@H]1CC[C@@H](N)[C@@H](O[C@H]2[C@H](O)[C@@H](O[C@H]3OC[C@](C)(O)[C@H](NC)[C@H]3O)[C@H](N)C[C@@H]2N)O1 [micronomicin] (10 µM),96% (inactive)
3,COc1ccc(CNC(=O)/C=C/c2ccc3[nH]cc(CCN(C)C)c3c2)cc1 (10 µM),88.5% (inactive)
4,CC[N+](CC)(CC)CCC(O)(c1ccccc1)C1CCCCC1 (stereo not given) [tridihexethyl] (10 µM),110% (inactive)
5,O=C(CCBr)N1CC[N+]2(CC1)CC[N+]1(CCN(C(=O)CCBr)CC1)CC2 [spirobromin] (10 µM),112% (inactive)
6,CCCCc1ccc2[nH]c(NC(=O)OC)nc2c1 [parbendazole] (10 µM),111% (inactive)
7,CCCCCCCCCCCCCCCCO [1-hexadecanol] (10 µM),110% (inactive)
8,CCN(CC)CCOC(=O)C1(c2ccc([N+](=O)[O-])cc2)CCCC1 [nitrocaramiphen] (10 µM),104% (inactive)
9,CC(=O)c1ccc2c(c1)[C@H](NC(=O)c1ccc(F)c(Cl)c1)[C@H](O)C(C)(C)O2 [tonabersat] (10 µM),94.5% (inactive)
10,CCc1nc(C)ccc1O [emoxipin] (10 µM),99.5% (inactive)
11,CC[C@H](/C=C/[C@@H](C)[C@H]1CC[C@H]2[C@@H]3CC=C4C[C@@H](O)CC[C@]4(C)[C@H]3CC[C@]12C)C(C)C [Stigmasterol (Stigmasterin)] (10 µM),116% (inactive)
12,O=C(Nc1cccc2cccnc12)c1ccc(N2C(=O)[C@@H]3[C@H](C2=O)[C@@H]2C=C[C@H]3C2)cc1 [endo-IWR-1] (10 µM),98.5% (inactive)
13,C=C[C@]1(C)CC[C@@H](C(=C)C)C[C@H]1C(=C)C [beta-elemene] (10 µM),111% (inactive)
14,O=C(O)c1cc(O)c2c(c1)[C@H]([C@H]1c3cc(C(=O)O)cc(O)c3C(=O)c3c(O[C@@H]4O[C@H](CO)[C@@H](O)[C@H](O)[C@H]4O)cccc31)c1cccc(O[C@@H]3O[C@H](CO)[C@@H](O)[C@H](O)[C@H]3O)c1C2=O [sennoside-A] (10 µM),113% (inactive)
15,COc1ccccc1S(=O)(=O)Nc1ccc2c(c1)CN(C)C(=O)N2 (0.833333 µM),108% (inactive)
16,CC(CN(C)C)CN1c2ccccc2CCc2ccccc21 (stereo not given) [trimipramine] (10 µM),80.5% (inactive)
17,COC(=O)C1=C(C)NC(C)=C(C(=O)OCCSc2ccccc2)[C@@H]1C (10 µM),94.5% (inactive)
18,CCOc1ccc2nc(S(N)(=O)=O)sc2c1 [ethoxzolamide] (10 µM),97.5% (inactive)
19,CN(C)C1CCN(C(=O)c2ccc(NC(=O)Nc3ccc(-c4nc(N5CCOCC5)nc(N5CCOCC5)n4)cc3)cc2)CC1 (10 µM),115% (inactive)
20,Cc1nc2c(-c3cnc(N)nc3)nc(N3CCOCC3)nc2n1C(C)C (10 µM),108% (inactive)
21,"Cc1cc(C)cc(C(=O)O[C@H]2C[C@H]3CC[C@@H](C2)N3C)c1 [tropanyl-3,5-dimethylbenzoate] (10 µM)",90% (inactive)
22,C[C@@H](NC(=O)CCc1nc2ccccc2c(=O)[nH]1)c1ccccc1 (10 µM),95.5% (inactive)
23,O=C1NC(=O)c2c1c(-c1ccccc1)cc1[nH]c3ccc(O)cc3c21 (0.833333 µM),93.5% (inactive)
24,Cc1nc(Nc2n[nH]c3c2CN(C(=O)N[C@H](CN(C)C)c2ccccc2)C3(C)C)c2sccc2n1 (10 µM),111% (inactive)
25,CC(C)N[C@H]1CCn2c(=O)[nH]c3cccc(c32)[C@@H]1O [zilpaterol] (10 µM),106% (inactive)
26,CCOC(=O)COc1ccc2c(=O)cc(-c3ccccc3)oc2c1 [efloxate] (10 µM),96.5% (inactive)
27,Nc1nc(=O)c2c([nH]1)NCC(CNc1ccc(C(=O)N[C@@H](CCC(=O)O)C(=O)O)cc1)N2C=O (stereo not given in full) [leucovorin] (10 µM),89.8% (inactive)
28,O=C(Nc1nc(-c2cc(Cl)cs2)c(N2CCN(C3CCCCC3)CC2)s1)c1cnc(N2CCC(C(=O)O)CC2)c(Cl)c1 [avatrombopag] (10 µM),100% (inactive)
29,Cc1cc(C)c(N)c(C#Cc2cccc(F)c2)n1 (10 µM),97.5% (inactive)
30,NCC[C@H](O)C(=O)N[C@@H]1C[C@H](N)[C@@H](O[C@H]2O[C@H](CN)[C@@H](O)[C@H](O)[C@H]2O)[C@H](O)[C@H]1O[C@H]1O[C@H](CO)[C@@H](O)[C@H](N)[C@H]1O [amikacin] (10 µM),91% (inactive)
